# Data taken from PMC12136788.
# Where a chain is given by its changes, count along the chain named. Over roughly 24,000 sequences, “enrichment r” has its median near 0.99; the highest 2% begin near 3.7. The full list was thinned out, with the highest values kept by preference.
# T1: UNK ZnF1-3 (human, UniProt Q9C0B0 31-174)
# T1 sequence: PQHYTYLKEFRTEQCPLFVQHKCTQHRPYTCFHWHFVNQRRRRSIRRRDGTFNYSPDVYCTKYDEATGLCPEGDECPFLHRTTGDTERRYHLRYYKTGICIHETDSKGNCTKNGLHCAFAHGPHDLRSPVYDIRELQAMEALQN
# B1: chr4:86222814:86222815:+_ENSMUSG00000070934_ENSMUST00000091064|mus_mus|FALSE|FALSE (ssRNA)
# RNA: GGGAGUUCUACAGUCCGACGAUCGAAUAUUAAAGACAAAUGAUGCAAAAAAAAAAAAAACACCGUAAUUCAGCAUUUUACUAAAGAGCAUUUGGCAUUAUUUCAACGCAUGAGGAGGCUGUGCUUGGGCCCAUCUACUCUUUCCAACAGAGGAUUGAGCAUCA
# B2: chr6:40197388:40197389:+_ENSMUSG00000057716_ENSMUST00000061740|mus_mus|mus_mus_mus_hu_False|68_78 (ssRNA)
# RNA: GGGAGUUCUACAGUCCGACGAUCGAGACACUGGGGUGGAUUUAUUCCACCUCUGUUUGCUAGCCUCUAAGAUAGAUUGUUAUUUUGGGAUUCAUGGCCUUGAAUAUCAAGAGGGAAAGGAAGAGGAUGGAAAGAGUCAAGAGUCAACAGAGGAUUGAGCAUCA
# B3: 52238803_52238923_934_CDS_ENSG00000023330_ENST00000469224|human|control|control (ssRNA)
# RNA: GGGAGUUCUACAGUCCGACGAUCCCCACACACCCGUGGGUGGCGACUCAUUCCUAGGUAGUCAUUACUGCACCAGACUGACACUUGCUUUUUGGUGAUGAGGGAGUCUGAAUAGUCAUCUGCCAUGGGGAAGAUGUGUGCUCGCAACAGAGGAUUGAGCAUCA
# B4: 14029136_14029256_1416_CDS_ENSG00000175595_ENST00000311895|human|control|control (ssRNA)
# RNA: GGGAGUUCUACAGUCCGACGAUCUUUUUUCUUUUUGAGGGUUCUUUCUUUGGUAGAAGCCCGUUCUUUGUUUUGGGGGUCUUUAGGUCUUUUGUGAGAUUUCCUAAUUCUCUUUGAACUGUCUUCCUUCCUAAAUUUCAUCCACAACAGAGGAUUGAGCAUCA
# B5: 80201405_80202562_482_3pUTR_ENSMUSG00000017421_ENSMUST00000017567|mouse|control|control (ssRNA)
# RNA: GGGAGUUCUACAGUCCGACGAUCCUGUGGCUGAAAGGAAGUUGAGGCUGCAGAUUCAUCAUCAUCAUAUUCAUCAGAAUCAUCUUGUUGUUUCUUUUUCUGACUCUCUUGUGUUUUCUGUUCAAGAAGUCGCCGUCUUUCAUCCAACAGAGGAUUGAGCAUCA
# B6: chr5:136386232:136386233:-_ENSMUSG00000051391_ENSMUST00000055808|mus_hu|FALSE|FALSE (ssRNA)
# RNA: GGGAGUUCUACAGUCCGACGAUCAAGUACACAAUCGAUGGCUUGAUGUUACAUAUGGCUGUAAUGUAGAAAUACUGUAAACUGCAAUUUAGUGUUAAUACUGUCAACUAAUCAGAGACUUCGGAAAACUGGCAAGGCCUAAACCAACAGAGGAUUGAGCAUCA
# B7: chr6:30692278:30692279:+_ENSG00000196230_ENST00000327892|hu_hu|FALSE|FALSE (ssRNA)
# RNA: GGGAGUUCUACAGUCCGACGAUCCCAGAGUGGAAAGAGAGAGGAGACAUUCAACAAACAAGUAUUUAUUGAGCGCCUACUAUGUGCCAGGCACUGUUCUAGACCCCCCCCAGAAGAAAAAACAAAAAACAAGAUAGAGGCAGCCAACAGAGGAUUGAGCAUCA
# B8: chr19:7991675:7991676:-_ENSG00000104980_ENST00000595831|hu_mus|motif|central (ssRNA)
# RNA: GGGAGUUCUACAGUCCGACGAUCAUGUACAGGAAGUAAGAGCACUGAUUUAAAAACAAAAACAAAACAAAACAAAAGGACCGGAAGUGGCUUGGAAGGCAAUGCCAGUGGACUACUUAGAACAGCAGGCCAGGCCUCACCCGACAACAGAGGAUUGAGCAUCA
# B9: chr19:7991675:7991676:-_ENSG00000104980_ENST00000595831|hu_mus|FALSE|FALSE (ssRNA)
# RNA: B8 RNA with G82U, G83A
# B10: chr19:37063429:37063430:+_ENSMUSG00000040565_ENSMUST00000099494|mus_mus|FALSE|FALSE (ssRNA)
# RNA: GGGAGUUCUACAGUCCGACGAUCCAUAGCAUCCCAAAGAUGUGGCAACUUCACUGCCAUUUCAGCACCAAAAUGCUUCACUAUAGUUGUUAAGGCAAAUUCAGCUCCUCUCCGCUGUACCAGGUAAGGCUUCUGACCCUCAUCCAACAGAGGAUUGAGCAUCA
# B11: chr4:95690885:95690886:+_ENSMUSG00000028572_ENSMUST00000156910|mus_mus|mus_mus_mus_hu_False|1_8 (ssRNA)
# RNA: GGGAGUUCUACAGUCCGACGAUCUUUAGAAAAUGUUAAAUACCAUGCUAAAAUAUUUUCAAAGGCUUAUUUUAUUUUACCAGAAGUCACAGGCAAGCAGACACUACAAGAAUAUAUGAAAAUGAAACAACAGUGUAAAAUGUACAACAGAGGAUUGAGCAUCA
# Target: T1, UNK ZnF1-3
# Assay: nsRBNS (natural sequence RNA bind-n-seq); RBNS binding buffer (assumed for nsRBNS): 25 mM Tris pH 7.5, 150 mM KCl, 3 mM MgCl2, 0.01% Triton X-100, 500 ug/ml BSA, 20 U/ml SUPERase-In, 4 C; UNK is unkempt and MSI1 is Musashi-1; names of the RNAs are library labels; protein concentration not given here; high values mean tight binding
row,Binder,binding signal [enrichment R]
1,B1,1.67
2,B2,1.33
3,B3,1.04
4,B4,0.174
5,B5,0.524
6,B6,1.26
7,B7,2.28
8,B8,5.15
9,B9,5.35
10,B10,0.992
11,B11,1.97
